Measurements taken from PubChem BioAssay.
Active and inactive are the calls of the source. Cut-off read from the data, not from the text of the source, unless noted: active = response above about 15%; inactive = the rest.

How the values were obtained:
[1] = inhibitors of CD8+ T cell-vesicle binding, pilot screen, LFA-1/ICAM-1 modulator project, MLPCN validation set, flow cytometry (AID 2523;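 active = response below a set limit, under 55% cells CD8-positive and vesicle-bound, and CD8 cells' 90th-percentile brightness under 279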;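 for vesicle binding response: mean PE anti-B7-1 fluorescence of CD8+ cells relative to row control; 100% = QL9-loaded vesicles with DMSO vehicle in the same plate row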); conditions: 2C mouse CD8+ T cells, at 7 µM, stronger effect = lower value; double positive events: measured here: CD8+/vesicle+ event percentage
[2] = molecular target: Integrin beta-1 (Homo sapiens) + Integrin alpha-4 (Homo sapiens) (UniProt P13612+P05556); experiment: inhibition of HUTS-21 binding to VLA-4, pilot screen, VLA-4 allosteric modulator project, U937 cells, HUTS-21 mAb, flow cytometry, validation set (AID 2674;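 active = inhibition above 50%, about 3 SD of the validation set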;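 note: antibody binding induced by the VLA-4 ligand LDV present at three times its Kd; 0% = LDV ligand with antibody and no compound and 100% = antibody without LDV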); conditions: HUTS-21 LIBS mAb binding, at 6.7 µM, stronger effect = higher value, binding induced by LDV ligand
Sequence of Integrin beta-1 (Homo sapiens) + Integrin alpha-4 (Homo sapiens) (P05556 whole entry, looked up): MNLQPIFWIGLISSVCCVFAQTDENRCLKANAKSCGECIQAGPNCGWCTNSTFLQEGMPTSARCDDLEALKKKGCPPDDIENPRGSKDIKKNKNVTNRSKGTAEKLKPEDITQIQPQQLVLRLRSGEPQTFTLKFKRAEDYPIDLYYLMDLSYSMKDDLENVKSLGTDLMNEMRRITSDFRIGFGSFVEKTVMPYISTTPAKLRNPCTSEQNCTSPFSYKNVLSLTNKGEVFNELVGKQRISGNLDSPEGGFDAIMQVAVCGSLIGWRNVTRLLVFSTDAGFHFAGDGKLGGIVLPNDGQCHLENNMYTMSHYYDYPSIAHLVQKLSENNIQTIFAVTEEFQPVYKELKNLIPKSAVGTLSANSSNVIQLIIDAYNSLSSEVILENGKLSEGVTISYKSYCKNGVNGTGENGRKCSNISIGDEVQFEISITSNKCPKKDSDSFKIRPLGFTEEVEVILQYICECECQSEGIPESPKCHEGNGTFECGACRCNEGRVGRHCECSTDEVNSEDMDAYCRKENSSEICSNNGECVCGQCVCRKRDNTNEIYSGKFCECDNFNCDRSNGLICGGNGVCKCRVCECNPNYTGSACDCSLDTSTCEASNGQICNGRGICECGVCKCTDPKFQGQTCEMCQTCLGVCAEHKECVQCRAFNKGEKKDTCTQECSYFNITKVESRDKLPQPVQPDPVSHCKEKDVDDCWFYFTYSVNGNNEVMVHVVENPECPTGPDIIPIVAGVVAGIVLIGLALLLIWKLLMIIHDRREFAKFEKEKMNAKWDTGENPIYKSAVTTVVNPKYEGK
Sequence of Integrin beta-1 (Homo sapiens) + Integrin alpha-4 (Homo sapiens) (P13612 whole entry, looked up): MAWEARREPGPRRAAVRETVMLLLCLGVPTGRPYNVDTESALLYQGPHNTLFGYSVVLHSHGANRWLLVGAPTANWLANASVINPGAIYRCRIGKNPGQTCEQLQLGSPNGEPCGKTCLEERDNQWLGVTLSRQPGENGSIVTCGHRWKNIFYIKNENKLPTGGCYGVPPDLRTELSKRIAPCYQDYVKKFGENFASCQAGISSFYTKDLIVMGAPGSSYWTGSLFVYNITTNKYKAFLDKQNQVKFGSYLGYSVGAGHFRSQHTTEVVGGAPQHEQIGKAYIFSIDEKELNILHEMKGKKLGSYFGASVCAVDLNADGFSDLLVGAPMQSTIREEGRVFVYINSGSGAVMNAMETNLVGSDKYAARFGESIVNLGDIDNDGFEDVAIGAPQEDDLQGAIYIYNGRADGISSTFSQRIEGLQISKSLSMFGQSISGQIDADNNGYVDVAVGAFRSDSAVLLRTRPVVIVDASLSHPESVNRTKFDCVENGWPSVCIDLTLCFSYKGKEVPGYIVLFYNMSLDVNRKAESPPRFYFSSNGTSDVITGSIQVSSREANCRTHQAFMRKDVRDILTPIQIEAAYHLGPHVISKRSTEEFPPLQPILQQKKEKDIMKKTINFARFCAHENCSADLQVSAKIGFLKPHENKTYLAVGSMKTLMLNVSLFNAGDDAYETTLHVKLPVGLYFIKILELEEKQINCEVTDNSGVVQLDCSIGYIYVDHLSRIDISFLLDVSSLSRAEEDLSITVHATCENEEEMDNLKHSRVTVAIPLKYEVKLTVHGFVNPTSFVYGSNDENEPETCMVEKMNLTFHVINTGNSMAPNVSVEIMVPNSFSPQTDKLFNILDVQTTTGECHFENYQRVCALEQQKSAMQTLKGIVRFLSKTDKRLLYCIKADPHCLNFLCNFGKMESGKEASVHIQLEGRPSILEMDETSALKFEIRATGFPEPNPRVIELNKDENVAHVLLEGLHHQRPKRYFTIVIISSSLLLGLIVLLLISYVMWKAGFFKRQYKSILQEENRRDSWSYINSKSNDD

[3] = superoxide lowering in aged yeast cells, pilot screen, validation compound set (AID 2706;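 active = superoxide response below 65% of plate, a cut near 3 SD across the whole screen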;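 note: yeast exposed to compound for one week at 30 degrees C before staining; 100% = mean of all compound wells on the same plate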); conditions: S. cerevisiae aging, superoxide DHE fluorescence; at 10 µM, stronger effect = lower value
[4] = molecular target: Beta-adrenergic receptor kinase 1 (Homo sapiens) (UniProt P25098); experiment: GRK2 binders displacing RNA aptamer, biochemical, validation, human GRK2, bead flow cytometry (AID 488806;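 active = aptamer binding inhibition above 30%, about 3 SD of noise from non-fluorescent compounds; inactive = inhibition at or below 30%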); conditions: bead-bound GRK2, FAM-aptamer displacement, at 10 µM, stronger effect = higher value
Sequence of Beta-adrenergic receptor kinase 1 (Homo sapiens) (P25098 whole entry, looked up): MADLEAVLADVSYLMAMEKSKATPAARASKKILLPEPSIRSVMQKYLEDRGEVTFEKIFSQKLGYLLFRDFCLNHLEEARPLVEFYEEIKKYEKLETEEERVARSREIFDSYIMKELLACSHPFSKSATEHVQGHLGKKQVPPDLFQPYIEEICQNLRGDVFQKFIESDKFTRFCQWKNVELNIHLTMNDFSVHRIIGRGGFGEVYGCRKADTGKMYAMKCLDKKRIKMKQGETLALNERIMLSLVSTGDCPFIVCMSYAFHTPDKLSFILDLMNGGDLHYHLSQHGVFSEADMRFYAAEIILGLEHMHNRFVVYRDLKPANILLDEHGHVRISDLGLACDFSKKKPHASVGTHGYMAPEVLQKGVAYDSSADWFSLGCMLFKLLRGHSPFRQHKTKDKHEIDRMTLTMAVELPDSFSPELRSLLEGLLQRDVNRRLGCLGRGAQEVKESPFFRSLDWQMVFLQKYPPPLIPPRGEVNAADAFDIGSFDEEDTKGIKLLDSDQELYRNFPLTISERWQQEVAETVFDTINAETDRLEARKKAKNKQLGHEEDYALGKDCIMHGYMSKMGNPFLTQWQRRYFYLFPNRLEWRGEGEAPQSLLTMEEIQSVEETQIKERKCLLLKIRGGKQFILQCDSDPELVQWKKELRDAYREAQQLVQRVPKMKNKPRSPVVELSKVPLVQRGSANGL

[5] = molecular target: Beta-2 adrenergic receptor (Homo sapiens) (UniProt P07550); experiment: beta2AR agonists driving receptor internalization, pilot screen, cell-based, FAP fluorogen, flow cytometry, validation set (AID 504459;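 active = percent response above 42, roughly 3 SD of non-fluorescent test compounds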;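 note: agonist-driven loss of surface beta2AR via internalization measured by FAP dye flow cytometry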); conditions: Am2.2-beta2AR cells, FAP surface receptor flow cytometry; at 10 µM; stronger effect = higher value
Sequence of Beta-2 adrenergic receptor (Homo sapiens) (P07550 whole entry, looked up): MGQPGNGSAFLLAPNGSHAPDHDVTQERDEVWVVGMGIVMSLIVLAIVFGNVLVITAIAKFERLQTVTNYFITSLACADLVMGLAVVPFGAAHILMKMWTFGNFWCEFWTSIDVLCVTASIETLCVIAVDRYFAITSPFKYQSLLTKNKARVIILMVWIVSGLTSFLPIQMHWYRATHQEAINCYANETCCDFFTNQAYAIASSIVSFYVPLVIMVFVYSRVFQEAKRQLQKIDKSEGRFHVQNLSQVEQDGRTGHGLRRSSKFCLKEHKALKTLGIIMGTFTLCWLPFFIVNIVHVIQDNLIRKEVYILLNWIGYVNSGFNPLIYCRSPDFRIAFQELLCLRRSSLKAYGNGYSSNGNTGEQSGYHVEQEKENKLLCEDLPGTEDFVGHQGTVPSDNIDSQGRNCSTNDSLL

[6] = molecular target: AP-2 complex subunit beta (Homo sapiens) (UniProt P63010); experiment: inhibitors of arrestin peptide binding to AP2, pilot screen, biochemical, validation set, GST-AP2 beads, flow cytometry (AID 504541;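 active = inhibition above 54%, about 3 SD of non-fluorescent compounds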;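 note: AP2 carries R879A mutation and is captured from E. coli lysate; bead-bound FITC arrestin peptide fluorescence measuring arrestin peptide binding to AP2; 0% = DMSO wells and 100% = excess unlabeled arrestin peptide control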); conditions: FITC arrestin peptide, at 10 µM, stronger effect = higher value, AP2 beta2 appendage fragment, R879A mutant
Sequence of AP-2 complex subunit beta (Homo sapiens) (P63010 whole entry, looked up, the tested form may be a part, one chain of several): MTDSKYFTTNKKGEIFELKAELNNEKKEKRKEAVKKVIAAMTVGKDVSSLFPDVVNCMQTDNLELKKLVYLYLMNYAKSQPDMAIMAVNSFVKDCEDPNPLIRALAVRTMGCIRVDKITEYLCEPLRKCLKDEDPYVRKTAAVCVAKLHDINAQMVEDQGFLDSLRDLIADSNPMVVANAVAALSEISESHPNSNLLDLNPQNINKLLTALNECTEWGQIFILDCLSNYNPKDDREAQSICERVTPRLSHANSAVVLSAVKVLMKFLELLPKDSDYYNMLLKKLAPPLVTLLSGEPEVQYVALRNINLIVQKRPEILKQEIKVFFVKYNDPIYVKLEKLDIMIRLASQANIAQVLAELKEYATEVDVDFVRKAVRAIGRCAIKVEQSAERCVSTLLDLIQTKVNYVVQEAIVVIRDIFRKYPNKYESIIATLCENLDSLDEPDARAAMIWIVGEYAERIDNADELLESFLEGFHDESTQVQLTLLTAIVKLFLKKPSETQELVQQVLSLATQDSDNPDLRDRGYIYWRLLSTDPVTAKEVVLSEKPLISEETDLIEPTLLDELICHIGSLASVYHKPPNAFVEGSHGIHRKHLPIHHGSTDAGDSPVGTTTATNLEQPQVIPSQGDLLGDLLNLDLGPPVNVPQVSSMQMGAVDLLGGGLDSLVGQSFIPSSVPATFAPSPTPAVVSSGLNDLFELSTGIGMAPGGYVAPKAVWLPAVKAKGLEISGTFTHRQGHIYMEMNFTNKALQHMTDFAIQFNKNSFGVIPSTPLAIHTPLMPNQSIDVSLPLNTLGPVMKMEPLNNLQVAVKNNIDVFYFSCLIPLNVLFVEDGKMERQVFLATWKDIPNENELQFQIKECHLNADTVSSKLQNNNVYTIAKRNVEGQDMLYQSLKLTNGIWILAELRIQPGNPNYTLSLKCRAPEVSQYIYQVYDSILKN

[7] = yeast V-ATPase proton transport modulators, S. cerevisiae, pHLuorin, HTS validation (AID 504600);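 note: plate controls were DMSO for no effect and reference compound for full effect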; conditions: S. cerevisiae pHLuorin cytosolic pH, at 10 µM, stronger effect = higher value
[8] = system: anti-desmoglein-3 scFv antibody binding to human DSG3; experiment: inhibitors of anti-DSG3 scFv binding to DSG3, pilot screen, biochemical, validation compound set, bead-based, flow cytometry (AID 588368;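 active = binding below the plate cutoff, the plate median minus 3 SD, with a reading above zero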;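 note: signal is the median channel fluorescence of bead-bound GFP antibody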); conditions: Protein G beads, DSG3-Fc, scFv-GFP binding, at 10 µM, stronger effect = lower value
[9] = inhibitors of fungal efflux pumps CDR1, CDR2, MDR1, pilot screen, validation compound set, multiplex, phenotypic (AID 588506;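 active = efflux inhibition above 0.42, the validation set average plus 4 SD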;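 note: Nile Red retained in cells so higher fluorescence means more efflux inhibition; 0 = negative control wells and 1 = enniatin B 25 µM full block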); conditions: S. cerevisiae pump-expressing triplex, Nile Red efflux flow cytometry; at 10 µM; stronger effect = higher value; the pumps come from Candida albicans
[10] = molecular target: ATP-binding cassette sub-family B member 6 (Homo sapiens) (UniProt Q9NP58); experiment: ABCB6 transporter inhibitors, pilot screen, K562-ABCB6 cells, flow cytometry, validation set (AID 588550;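 active = inhibition above the screen-wide mean plus 3 SD, about 51%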;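 note: 0% = DMSO wells and 100% = benzethonium chloride 70 µM positive control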); conditions: K562-ABCB6 porphyrin accumulation, 1 h, at 10 µM, stronger effect = higher value
Sequence of ATP-binding cassette sub-family B member 6 (Homo sapiens) (Q9NP58 whole entry, looked up): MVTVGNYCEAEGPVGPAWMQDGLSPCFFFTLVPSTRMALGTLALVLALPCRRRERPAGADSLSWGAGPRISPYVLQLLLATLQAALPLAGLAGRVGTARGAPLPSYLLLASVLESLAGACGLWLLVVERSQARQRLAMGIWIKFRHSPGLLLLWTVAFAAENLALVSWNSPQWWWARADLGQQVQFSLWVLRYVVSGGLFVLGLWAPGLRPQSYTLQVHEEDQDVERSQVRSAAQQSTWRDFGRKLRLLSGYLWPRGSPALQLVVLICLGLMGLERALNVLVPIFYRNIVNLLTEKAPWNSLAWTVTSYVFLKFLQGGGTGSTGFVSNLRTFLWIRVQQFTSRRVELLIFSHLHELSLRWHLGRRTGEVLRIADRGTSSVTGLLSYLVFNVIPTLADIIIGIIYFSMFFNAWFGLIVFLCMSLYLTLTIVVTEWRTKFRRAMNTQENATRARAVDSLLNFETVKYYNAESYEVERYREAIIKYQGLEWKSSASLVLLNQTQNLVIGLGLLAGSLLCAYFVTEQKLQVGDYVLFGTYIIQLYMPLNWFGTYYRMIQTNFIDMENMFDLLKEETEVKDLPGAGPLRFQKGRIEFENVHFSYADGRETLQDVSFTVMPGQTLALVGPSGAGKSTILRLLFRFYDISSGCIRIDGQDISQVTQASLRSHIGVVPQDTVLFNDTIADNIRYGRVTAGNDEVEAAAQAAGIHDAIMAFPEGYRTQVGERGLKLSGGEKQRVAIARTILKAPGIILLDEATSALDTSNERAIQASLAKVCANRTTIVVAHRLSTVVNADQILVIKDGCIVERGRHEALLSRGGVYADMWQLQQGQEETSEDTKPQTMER

[11] = promoters of myeloid differentiation in arrested cells, primary screen, cell-based, GFP/MAC1 double positive, flow cytometry, validation set (AID 588685;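 active = differentiation response of at least 50%, scaled between solvent and reference control, from cells with both markers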;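 note: compound exposure lasts four days before antibody staining and flow analysis; 0% = DMSO wells and 100% = 5 µM fulvestrant positive control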); conditions: ER-HoxA9 marrow cells, stronger effect = higher value, normalized: vehicle 0, fulvestrant 100

Row | SMILES | double positive events [1] [%] | vesicle binding response [1] | inhibition [2] | superoxide response (% of plate) [3] | aptamer binding inhibition [4] | response [5] | inhibition [6] | response [7] | binding (% of control) [8] | efflux inhibition (fraction of control) [9] | inhibition [10] | differentiation response [11]
1 | COc1ccc(S(=O)(=O)NC(Cc2cnc[nH]2)C(=O)O)cc1 (configuration not stated) | 49.4 | 8.1% (active) | 9.13% (inactive) | 100% (inactive) | 1% (inactive) | -7.36% (inactive) | -1% (inactive) | 1.95% (inactive) | 99.1% (inactive) | -0.35 (inactive) | -19% (inactive) | -20% (inactive)
2 | COc1cc(OC)c(C2C(C#N)=C(N)OC3=C2C(=O)CC(C)(C)C3)cc1OC (configuration not stated) | 59.9 | 137% (inactive) | 5.61% (inactive) | 109% (inactive) | 2% (inactive) | 10.6% (inactive) | 5.17% (inactive) | -1.86% (inactive) | 102% (inactive) | -0.38 (inactive) | 13% (inactive) | -11.9% (inactive)
3 | Cc1cccc(C2=N/C(=C\c3cccnc3)C(=O)O2)c1 | 63.6 | 179% (inactive) | 5.03% (inactive) | 98.1% (inactive) | 2% (inactive) | 13.3% (inactive) | -1.05% (inactive) | -1.71% (inactive) | 104% (inactive) | 0.12 (inactive) | 3% (inactive) | 103% (active)
4 | CN(C)c1cc(NC(=O)CN2CCOCC2)c2ccccc2n1 | 64.4 | 183% (inactive) | -9.06% (inactive) | 96.2% (inactive) | -2% (inactive) | 2.53% (inactive) | -0.56% (inactive) | -1.23% (inactive) | 109% (inactive) | -0.17 (inactive) | 15% (inactive) | -3.28% (inactive)
5 | O=C(OCCN1CCCC1)C1(c2ccccc2)CCCC1 | 65.8 | 226% (inactive) | -4.52% (inactive) | 86.5% (inactive) | 1% (inactive) | 1.23% (inactive) | -5.26% (inactive) | 1.69% (inactive) | 97% (inactive) | -0.06 (inactive) | -8% (inactive) | -7.2% (inactive)
6 | COc1cccc(OC)c1C(=O)Nc1nc2ccc([N+](=O)[O-])cc2s1 | 60.8 | 91.9% (inactive) | -14.5% (inactive) | 101% (inactive) | -2% (inactive) | 4.56% (inactive) | 10.3% (inactive) | 1.22% (inactive) | 101% (inactive) | 0.005 (inactive) | 8% (inactive) | -3.11% (inactive)
7 | Oc1ccc(Oc2ncc(Cl)cc2Cl)cc1 | 61.9 | 223% (inactive) | -3.67% (inactive) | 73.7% (inactive) | 2% (inactive) | -11% (inactive) | -4.55% (inactive) | 8.39% (inactive) | 107% (inactive) | 0.12 (inactive) | 6% (inactive) | -12.9% (inactive)
8 | OC(CCCN1CCCCC1)(c1ccccc1)c1ccccc1 | 62.8 | 250% (inactive) | 19.1% (inactive) | 104% (inactive) | -3% (inactive) | -0.72% (inactive) | -8.31% (inactive) | 2.56% (inactive) | 108% (inactive) | 0.34 (inactive) | 4% (inactive) | -2.46% (inactive)
9 | O=c1cc(-c2ccc3c(c2)OCCO3)oc2ccc(Cl)cc12 | 59 | 102% (inactive) | 2.93% (inactive) | 98.9% (inactive) | -1% (inactive) | -2.34% (inactive) | -6.8% (inactive) | 51.3% (active) | 74.9% (active) | 0.08 (inactive) | 27% (inactive) | -6.03% (inactive)
10 | Nc1ccc(N=Nc2ccccc2)c(N)n1 | 61.7 | 133% (inactive) | 28.7% (inactive) | 114% (inactive) | 3% (inactive) | -11.9% (inactive) | 4.28% (inactive) | 6.54% (inactive) | 103% (inactive) | -0.26 (inactive) | 4% (inactive) | -5.97% (inactive)
11 | CC(=O)c1c(C)[nH]c(C(=O)OCc2ccccc2)c1C | 60.2 | 120% (inactive) | 1.59% (inactive) | 103% (inactive) | 3% (inactive) | -5.41% (inactive) | 9.32% (inactive) | 0.36% (inactive) | 103% (inactive) | -0.25 (inactive) | 1% (inactive) | -13.3% (inactive)
12 | CC(=O)Oc1ccc(C2OC(=O)c3ccccc3N2C(C)=O)cc1 (configuration not stated) | 63.2 | 146% (inactive) | 19% (inactive) | 98.4% (inactive) | 1% (inactive) | 15.3% (inactive) | 0.53% (inactive) | -2.98% (inactive) | 98.1% (inactive) | 0.03 (inactive) | 8% (inactive) | -4.57% (inactive)
13 | O=C1Nc2ccc3sc4ccccc4c3c2C1=O | 62 | 162% (inactive) | 9.63% (inactive) | 111% (inactive) | 1% (inactive) | 3.08% (inactive) | -0.66% (inactive) | -7.6% (inactive) | 102% (inactive) | -0.19 (inactive) | -15% (inactive) | -0.18% (inactive)
14 | O=C(C1CCCCC1)N1CC(=O)N2CCc3ccccc3C2C1 (configuration not stated) | 61.4 | 225% (inactive) | -2.82% (inactive) | 109% (inactive) | 1% (inactive) | -15.4% (inactive) | -1.09% (inactive) | -5.39% (inactive) | 101% (inactive) | 0 (inactive) | 3% (inactive) | 29.5% (inactive)
15 | COc1ccc(C(=O)NC(=O)NC2(C(Cl)(Cl)Cl)OCCO2)cc1 | 60.6 | 214% (inactive) | -21.6% (inactive) | 86.9% (inactive) | 4% (inactive) | -20.1% (inactive) | 13.5% (inactive) | -0.88% (inactive) | 94.7% (inactive) | 0.12 (inactive) | 9% (inactive) | -2.03% (inactive)
16 | Fc1cc(F)cc(NC(=S)NCCCN2CCOCC2)c1 | 59.3 | 214% (inactive) | 5.69% (inactive) | 80.8% (inactive) | -5% (inactive) | -24.3% (inactive) | -3.24% (inactive) | 4.35% (inactive) | 107% (inactive) | -0.13 (inactive) | 2% (inactive) | 0.92% (inactive)
17 | CC1/C(=C\c2ccc(Cl)cc2)C(=O)C2CC1C2(C)C (configuration not stated) | 60.1 | 168% (inactive) | -3.16% (inactive) | 94.9% (inactive) | 2% (inactive) | -15.2% (inactive) | -1.54% (inactive) | 0.95% (inactive) | 99.9% (inactive) | 0.05 (inactive) | 9% (inactive) | -5.6% (inactive)
18 | COc1ccc(CC(=O)N2CC3(C)CC2CC(C)(C)C3)cc1OC (configuration not stated) | 64.1 | 255% (inactive) | -5.89% (inactive) | 91.8% (inactive) | 1% (inactive) | -7.91% (inactive) | -2.57% (inactive) | 1.81% (inactive) | 102% (inactive) | 0.44 (active) | 3% (inactive) | 5.6% (inactive)
19 | C=CCN1C(=O)c2oc3ccccc3c(=O)c2C1c1ccc(O)c(OC)c1 (configuration not stated) | 60.1 | 150% (inactive) | 10.5% (inactive) | 102% (inactive) | 2% (inactive) | 105% (active) | -0.24% (inactive) | 2.05% (inactive) | 99.1% (inactive) | 0.37 (inactive) | 0% (inactive) | 40.8% (inactive)
20 | CN1CCc2cccc3c2[C@@H]1Cc1ccc(O)c(O)c1-3 | 61 | 194% (inactive) | -38.6% (inactive) | 93.1% (inactive) | 11% (inactive) | 26.8% (inactive) | 6.55% (inactive) | -9.4% (inactive) | 100% (inactive) | -0.09 (inactive) | -20% (inactive) | 5.85% (inactive)
21 | CCn1cc(C(=O)O)c(=O)c2cc(F)c(N3CCNCC3)cc21 | 70.1 | 276% (inactive) | 14.2% (inactive) | 104% (inactive) | 2% (inactive) | 29.6% (inactive) | 5.87% (inactive) | 7.15% (inactive) | 98% (inactive) | 0 (inactive) | 2% (inactive) | 10.8% (inactive)
22 | O=C(c1ccccc1F)c1cc2c(cc1[N+](=O)[O-])OCCO2 | 63 | 163% (inactive) | 15% (inactive) | 107% (inactive) | 3% (inactive) | 24.6% (inactive) | -6.21% (inactive) | 1.51% (inactive) | 105% (inactive) | -0.19 (inactive) | 7% (inactive) | -1.65% (inactive)
23 | O=C(NCc1ccccc1Cl)NC(=O)c1ccccc1 | 62 | 221% (inactive) | 6.46% (inactive) | 115% (inactive) | 4% (inactive) | 0.79% (inactive) | 8.1% (inactive) | -5.42% (inactive) | 98.7% (inactive) | 0.19 (inactive) | 7% (inactive) | 1.64% (inactive)
24 | COc1cc2c(cc1O)CCN(C(=O)c1ccco1)C2C (configuration not stated) | 59.4 | 242% (inactive) | 5.03% (inactive) | 98.4% (inactive) | -1% (inactive) | 0.24% (inactive) | 14.6% (inactive) | 0.13% (inactive) | 97.4% (inactive) | 0.22 (inactive) | 4% (inactive) | 8.8% (inactive)
25 | COc1ccc(O)c(N)c1 | 70.2 | 381% (inactive) | -22.3% (inactive) | 104% (inactive) | 5% (inactive) | 76.4% (active) | 20.1% (inactive) | 3.74% (inactive) | 99.1% (inactive) | -0.1 (inactive) | 7% (inactive) | -0.8% (inactive)
26 | CCOc1ccccc1Oc1coc2cc(OCC(=O)O)ccc2c1=O | 63.5 | 156% (inactive) | 1.44% (inactive) | 111% (inactive) | 10% (inactive) | -21.7% (inactive) | -11% (inactive) | 5.03% (inactive) | 106% (inactive) | -0.09 (inactive) | -2% (inactive) | -8.93% (inactive)
